DT40 TDP1 CPT: growth inhibition of DT40 Tdp1-/-;hTDP1 cells with camptothecin (screen for TDP1 inhibitors); AID 686979; Potency, µM (series often up to 46.2 µM), actives largely listed as inhibitors; 420,000 tested, 12% active; chicken DT40 Tdp1-/-;hTDP1 cells + 20 nM CPT, ATP luminescence, 48 h; further: nearly all actives have a fitted effect of over 55% in size
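Chicken DT40 Tdp1-/- cells complemented with human TDP1, 400 cells/well, exposed to compounds plus 20 nM camptothecin for at least 48 h at 37 C; viability read as ATP content by CellTiter-Glo luminescence.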
DT40 TDP1 no CPT: qHTS for Inhibitors of human tyrosyl-DNA phosphodiesterase 1 (TDP1): qHTS in cells in absence of CPT | DT40 Tdp1-/- hTDP1 cells, no CPT, ATP luminescence, 48 h | Potency, µM (highest dose often 46.2 µM), most hits filed as inhibitors | 420,000 tested, 15% active | AID 686978, 2013; further: nearly all actives have a fitted effect of over 55% in size
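No-CPT arm: Tdp1-/-;hTDP1 DT40 cells (400/well) plus compounds, incubated ≥48 hr at 37 °C. Readout CellTiter-Glo luminescence.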
HT1080-NT tox: kills 2HG-producing HT-1080-NT fibrosarcoma cells; HT-1080-NT fibrosarcoma viability, CellTiter-Glo ATP luminescence, 48 h; Potency, µM (highest dose often 46.1 µM), hits mostly cytotoxic; 360,000 tested, 1.6% active;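 further: NT is the 2HG producing partner of a matched IDH1 knockdown line; nearly all actives have a fitted effect of over 55% in size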
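HT-1080-NT; 750 cells/well; 5% FBS RPMI; 48 h compound, 37 degrees C; CellTiter-Glo luminescence; curve fitting and curve-class assignment.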
IL1B secr inh: inflammasome signaling inhibition, IL-1 beta readout; THP-1 LPS/ATP IL-1B secretion, AlphaLISA, 16 h; stronger effect = lower value; activity change, % at 57.5 µM; 360,000 tested, 4.7% active; AID 743279; in the data active means activity change below about -50%; inconclusive means mostly about -30% to -49%
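THP-1 cells pretreated 1 hr with compounds (up to 57.5 uM final), then stimulated with LPS (250 ng/mL final) plus ATP (1.25 mM final); secreted IL-1B measured by AlphaLISA after 16 hr, decreased signal indicating inhibition.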
HT1080 IDH1KD tx: toxicity to HT-1080 IDH1 knockdown cells (counter line); HT-1080 IDH1 knockdown viability, ATP luminescence, 48 h; Potency, µM (titrated, usually from 46.1 µM), hits mostly cytotoxic; 360,000 tested, 2% active; AID 686971
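After a 2 h attachment period, IDH1KD HT-1080 cells took pin-transferred compound for 48 h at 37 °C; ATP-based luminescence after 10 min room-temperature reagent incubation reported viability.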
Numbers stand for hits; – = inactive; ? = inconclusive; · = no result given. Rows were chosen to be rich in hits. Some 19% of all compounds tested hit in one or more screens of this group. Unless noted, the call rests on the fitted dose curve; in most records, active means well fitted curve in the direction sought with a large enough effect; inconclusive means small, poorly fitted or top-dose-only effect, or another doubt; inactive means no such curve, though single readings can be large; an effect the other way counts as inactive or inconclusive.

SMILES | DT40 TDP1 CPT | DT40 TDP1 no CPT | HT1080-NT tox | IL1B secr inh | HT1080 IDH1KD tx
Cc1cc(C)cc(NC(=O)OCCN2CCN(Cc3ccccc3)CCC2=O)c1 | – | 23.1µM | – | – | –
Cc1c(/C=C/C(=O)c2cccs2)cnn1C | 16µM | ? | – | – | –
Cc1ccc(C)c(Cn2c3ccccc3c3cnn(CC(=O)NCCCc4ccccc4)c(=O)c32)c1 | ? | 9.2µM | · | · | ·
CC(=O)NCCc1cc2ccc(C)c(C)c2[nH]c1=O | – | – | – | – | –
CSc1ccc(-c2ccc3c(c2)CC(CNC(=O)Cn2nc(C)nc2C)O3)cc1 (stereo not given) | – | – | · | · | ·
CCC[N+](C)(C)c1ccc(/C=C/c2ccncc2)cc1 | 0.35µM | 0.35µM | · | · | ·
Cc1cccc(NC(=S)NC(NC(=O)OCc2ccccc2)C(Cl)(Cl)Cl)c1 (stereo not given) | 23µM | ? | ? | – | ?
O=C(O)c1ccc(NC(=O)c2ccc(Cl)c(S(=O)(=O)N3CCCCCC3)c2)cc1 | – | – | · | · | ·
CC(=O)NCCc1ccc(S(=O)(=O)Nc2ccc3c(c2)OCCO3)cc1 | – | – | – | – | –
O=C(O)c1ccc(-c2nnc(-c3ccccc3)o2)cc1 | ? | – | – | – | –
CC(=O)c1ccc(OCc2cc(C(=O)N3CCC(c4ccncc4)CC3)no2)cc1 | 12µM | 5.8µM | 18µM | – | 23µM
COc1cccc(CNc2ccc(N3CCC(C)CC3)cc2)c1OC | 23µM | 16µM | – | – | ?
O=C(Cc1cccc([N+](=O)[O-])c1)NCc1nc2cccnc2n1Cc1ccc(F)cc1 | – | – | · | · | ·
O=C(CSc1ncn[nH]1)N/N=C/c1ccc(C(F)(F)F)cc1 | – | – | – | – | –
COc1ccc(N2CC(NC(=O)COc3ccc4ccccc4c3)CC2=O)cc1 (stereo not given) | – | – | · | · | ·
COc1ccc([C@@H]2[C@@H]3C(=O)N(C(C)(C)C)C(=O)[C@@H]3[C@]3(C)C(=O)N(c4ccc(C(F)(F)F)cc4)C(=O)N23)cc1 | ? | 16.4µM | – | – | –
C[C@H]1C=C(C(=O)NCc2nc3ccccc3[nH]2)O[C@@H](OCc2ccc(CO)cc2)C1 | – | – | – | – | –
Cc1cccc(NC(=S)NC(C)CCc2ccccc2)c1 (stereo not given) | ? | ? | – | -96 | –
COc1ccc(NC(=O)c2cccs2)cc1NC(=O)c1ccco1 | ? | ? | – | ? | –
CC(C)(C)NC(=O)c1cccc2c1OC(C)(C)C2 | – | ? | – | – | –
CCCCCCCCCC(=O)N1c2ccccc2NC(=O)C1CC(=O)Nc1ccc(C(=O)O)cc1 (stereo not given) | – | – | – | ? | ?
O=C(NCc1ccccc1Cl)c1cnc(N2CCCCC2)c2ccccc12 | 18µM | ? | · | · | ·
CC(=O)Oc1ccc(C(=O)COC(=O)CNC(=O)COc2ccccc2C)cc1 | – | ? | · | · | ·
CCOC(=O)CCC(=O)N1CCOCCOCCN(C(=O)CCC(=O)OCC)CCOCCOCC1 | – | – | – | – | –
Cc1ccnc(NC(=O)C2CCN(S(=O)(=O)c3ccc4c(c3)CC(C)N4C(=O)C3CCC3)CC2)c1 (stereo not given) | ? | ? | – | -69 | ?
SMILES | DT40 TDP1 CPT | DT40 TDP1 no CPT | HT1080-NT tox | IL1B secr inh | HT1080 IDH1KD tx
Cc1cccc(NC(=O)CSc2cccc3cccnc23)c1C | – | – | – | – | –
Cc1noc(C)c1C(=O)N1CCC2(CC1)CN(c1ccccn1)C2 | – | – | · | · | ·
CC(C)(C)OC(=O)CC[C@@H](C(=O)NCCCCCCCCCCC(=O)N1CCN(C(=O)OC(C)(C)C)CC1)n1cc(CCCCCNC(=O)OC(C)(C)C)nn1 | 5.8µM | 4.1µM | – | – | –
COC(=O)c1sccc1S(=O)(=O)N(CC(=O)Nc1cccc(C)c1C)c1ccc(C)c(C)c1 | 20.6µM | 23.1µM | · | · | ·
COc1cccc(CSc2nc3ccccc3cc2C=O)c1 | 1.16µM | 1.03µM | 18.4µM | – | 20.6µM
Cc1ccc(S(=O)(=O)N2CCCN(c3nc(-c4cccs4)nc4ccccc34)CC2)cc1 | 12.6µM | ? | · | · | ·
COc1cc(N/N=C/c2ccc(N(C)C)cc2)ncn1 | – | ? | – | – | –
CCC(Cc1ccccc1)NC(=O)C1CCN(S(=O)(=O)c2ccc3c(c2)CC(C)N3C(C)=O)CC1 (stereo not given) | – | – | – | – | –

Screening results (PubChem BioAssay)
